# Rows were chosen to be rich in hits. Some 3.1% of all compounds tested hit in one or more screens of this group.
# PMP22 txn prim: modulates PMP22 transcription in S16 Schwann cells. Potency, µM (highest dose often 57.5 µM), for the others: top-dose activity change, negative = inhibition, most hits filed as inhibitors. S16 Pmp22-F2sN Schwann cells, FLuc/NLuc coincidence luminescence, 24 h. AID 1508649. actives 2% (n = 43,000); active = clear falling dose curves in both reporters; inconclusive = both reporters move, but less clearly or upward; inactive = either reporter flat; the % is the NLuc reporter signal
#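 S16 Schwann cells carrying FLuc/NLuc coincidence reporter in the Pmp22 3' UTR treated with compound 24 h at 37C; FLuc then NLuc luminescence read sequentially by dual-luciferase reagents.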
# p53null 39C kill: selectivity test: cytotoxicity in p53 null cells, nonpermissive temperature; H1299 p53-null (neo) cells, 39C, ATPlite viability, 24 h; Potency, µM (titrated, usually from 46.1 µM), for inactives: at the highest dose activity, negative = cell killing, usual class: cytotoxic; actives 0.97% (n = 55,000);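 also: 0% = DMSO only and -100% = full killing by 100 µM tamoxifen; nearly all actives have a fitted effect of over 50% in size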
#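 Following overnight plating at 37C (600 cells/well), H1299-neo or H1299-p53A138V cells are dosed up to 46 uM. Incubation lasts 24 hr at 39C before ATP detection.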
# S16 F2sN tox: toxic to S16 Pmp22-F2sN Schwann cells; S16 Pmp22-F2sN Schwann cells viability, CellTiter-Glo, 24 h; Potency, µM (series often up to 57.5 µM), for inactives: at the highest dose activity change, negative = cytotoxicity, usual class: cytotoxic; actives 0.48% (n = 43,000); also: nearly all actives have a fitted effect of over 65% in size
#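 Viability was measured by CellTiter-Glo luminescence (15 min, room temperature). This followed 24 h at 37 °C of compound exposure (23 nL pin transfer) in S16 Pmp22-F2sN Schwann cells, 500-1,000 per well.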
# mTORC1 inh: mTORC1 pathway inhibition measured by phospho-rpS6. actives 0.78% (n = 44,000). Tsc2-/- p53-/- MEF, phospho-rpS6 immunofluorescence/PI, 24 h. Potency, µM (titrated, usually from 38.3 µM), inactives show top-dose activity change, negative = inhibition, hits mostly inhibitors;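 also: plate controls were DMSO for no effect and rapamycin for full effect; nearly all actives have a fitted effect of over 50% in size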
#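 Immunofluorescence of rpS6 phosphorylation in Tsc2-/-, p53-/- MEFs after 24 h compound exposure, normalized to propidium iodide signal. Activity is expressed as % positive cells, thresholded with 7.5 nM rapamycin.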
# OvCa metastasis: ovarian cancer metastasis inhibition, 3D TME model. SKOV3ip1-GFP adhesion/invasion on 3D omental model, fluorescence. Potency, µM (highest dose often 45.8 µM), without a hit: at the highest dose activity change, negative = inhibition, hits mostly inhibitors. actives 0.1% (n = 46,000);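 also: plate controls were DMSO wells for no effect and tomatine positive control wells for full effect; nearly all actives have a fitted effect of over 65% in size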
#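 Primary human omental fibroblast/mesothelial 3D culture pre-formed 48 h. SKOV3ip1-GFP cells added with compounds (0.36-46 umol/L), incubated 2 h RT/16 h 37 C, fixed; GFP cells quantified at 488/509 nm.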
# p53null 32C kill: selectivity test: cytotoxicity in p53 null cells, permissive temperature; H1299-neo p53 null cells, ATP luminescence, 24 h, 32C; actives 0.62% (n = 55,000); Potency, µM (series often up to 46.1 µM), inactives show at the top dose activity change, negative = cytotoxicity, hits mostly cytotoxic; AID 903;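 also: 0% = DMSO only and -100% = full killing by 100 µM tamoxifen; nearly all actives have a fitted effect of over 55% in size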
#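 Cytotoxicity: H1299-neo (no p53), 32C, 24 h treatment. Concentrations up to 46 uM. Readout cellular ATP, luminescence. Normalization to DMSO basal and tamoxifen 100 uM maximal kill.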
# An asterisk follows results filed as active; i = inactive; ? = inconclusive; . = not tested or not shown. Unless noted, calls follow the shape of the dose curve; as a rule, active = well fitted curve in the direction sought with a large enough effect; inconclusive = small, poorly fitted or top-dose-only effect, or another doubt; inactive = no such curve, though single readings can be large; an effect the other way counts as inactive or inconclusive. Unless noted, % is scaled to controls: 0 for no effect and ±100 for the full control effect; potency is read from the fitted curve at half-maximal effect.
SMILES,PMP22 txn prim,p53null 39C kill,S16 F2sN tox,mTORC1 inh,OvCa metastasis,p53null 32C kill
CCCCn1c2ccc(F)cc2c2nnc(SCCN(CC)CC)nc21,15µM*,-22%,-7%,?,-16%,-6%
Cc1ccc(NC(=O)c2cc3ccccn3n2)cc1F,.,?,.,0%,i,13µM*
O=C(CCCc1ccccc1)c1ccc2c(c1)OCCO2,.,13µM*,.,.,.,10µM*
Cc1ccc(C(=O)N(CCCN)[C@@H](c2nc3cc(Cl)ccc3c(=O)n2Cc2ccccc2)C(C)C)cc1,.,.,.,.,-22%,.
Cc1ccnc(NS(=O)(=O)c2ccc(NC(=O)Nc3ccc(S(=O)(=O)Nc4nccc(C)n4)cc3)cc2)n1,.,.,.,.,9%,.
Cc1cccc(NC(=O)CSc2nc3c(sc4ccccc43)c(=O)n2CCCC(=O)NC2CCCC2)c1,-29%,-4%,8%,-11%,-5%,-7%
Cc1ccc(-n2ncc(C(=O)NCCN3CCCC3)c2C2CCN(C(=O)OC(C)(C)C)CC2)cc1,?,0%,-3%,0%,i,4%
COc1ccc(Nc2c3c(nc4ccc(NC(=O)/C=C/c5cccc(OC)c5OC)cc24)CCCC3)cc1OC,?,3.2µM*,?,3.7µM*,5µM*,10µM*
CCc1cccc(NC(=O)c2oc3ccc4c(c3c2C)C(=O)CC(C)(C)O4)c1,?,5µM*,-5%,?,5%,5µM*
O=C(Nc1ccc(Oc2ccnc3[nH]ccc23)c(F)c1)c1cccn(-c2ccc(F)cc2)c1=O,.,.,.,.,0%,.
Cc1ccc(OCC(O)Cn2c(=N)n(CCN3CCCCC3)c3ccccc32)cc1 (stereo unspecified),?,13µM*,?,.,8.9µM*,-3%
CCc1ccc(S(=O)(=O)c2nnn3c2nc(Nc2ccc(NC(C)=O)cc2)c2sccc23)cc1,11µM*,?,11%,1%,i,?
O=C(O)C1=CC(O)C(O)[C@H](O)C1 (stereo partly specified),.,.,.,.,-14%,.
CS(=O)(=O)N1CCN(Cc2cc3nc(-c4cccc5[nH]ncc45)nc(N4CCOCC4)c3s2)CC1,.,.,.,.,-14%,.
O=C(NCCN1CCCCC1)c1ccc(Cn2c(SCc3ccc(F)cc3)nc3cccnc32)cc1,-6%,?,?,-10%,?,16µM*
CC[C@H]1OC(=O)[C@H](C)C(=O)[C@H](C)[C@@H](O[C@H]2O[C@H](C)C[C@H](N(C)C)[C@@H]2O)[C@](C)(OC)C[C@@H](C)C(=O)[C@H](C)[C@H]2N(CCCCn3cnc(-c4cccnc4)c3)C(=O)O[C@]12C,.,.,.,.,4%,.
CCc1cc(Nc2nccc(-c3c(-c4ccc(OC)c(C(=O)Nc5c(F)cccc5F)c4)nc4ccccn34)n2)c(OC)cc1N1CCC(N2CCN(S(C)(=O)=O)CC2)CC1,.,.,.,.,2%,.
CC(C)(C)c1ccc(C(=O)NCC(c2cccs2)S(=O)(=O)c2ccccc2)cc1 (stereo unspecified),?,6%,?,-10%,-14%,15%
COc1ccc(OC)c(NC(=O)Nc2cccc(OCc3cc(=O)n4cc(C)ccc4n3)c2)c1,-7%,?,15%,2%,19%,10µM*
CCCNC(=O)CSc1c2c(nc3ccc(Cl)cc13)CCCC2,?,57%,16%,?,-13%,28%
Cc1cccc2sc(N(Cc3cccnc3)C(=O)CCS(=O)(=O)c3ccccc3)nc12,?,13µM*,?,?,-20%,?
COC(=O)c1c(NC(=O)c2ccc(S(=O)(=O)N3CCCCC3)cc2)sc2c1CCN(C)C2,?,-1%,?,4.1µM*,?,-18%
Cc1ccc(S(=O)(=O)Cc2ccc(C(=O)N3CCN(c4cccc(Cl)c4)CC3)o2)cc1,15µM*,?,-17%,?,-10%,1%
Cn1cc(-c2ccc3nnc(C(F)(F)c4ccc5ncccc5c4)n3n2)cn1,.,.,.,.,5%,.
Cc1ccc(C)n1-c1ccccc1N,.,?,.,.,.,13µM*
SMILES,PMP22 txn prim,p53null 39C kill,S16 F2sN tox,mTORC1 inh,OvCa metastasis,p53null 32C kill
O=C(c1ccc2c(c1)N(Cc1cccc(Cl)c1)C(=O)c1ccccc1S2=O)N1CCN(c2cccc(C(F)(F)F)c2)CC1 (stereo unspecified),11µM*,14%,?,-1%,8%,11%
Cc1ccsc1CCN1C(=O)N(c2ccccc2)C(=O)C1CC(=O)Nc1ccc(Cl)cc1 (stereo unspecified),?,16%,32µM*,-5%,3%,0%
Cc1cc(=O)n2nc(N3CCC(C(=O)Nc4ccc(Br)c(C)c4)CC3)sc2n1,15µM*,-6%,1%,-2%,i,9%
CCCn1c(/C=C/c2ccccc2)nc2ccccc21,-11%,?,-5%,-8%,-1%,16µM*
COc1ccc(S(=O)(=O)c2c(Nc3ccccc3F)sc(C(=O)c3cccc(OC)c3)c2N)cc1,4µM*,3%,?,-27%,?,17%
O=C(Nc1ccc2nc(SCC(=O)N3CCCC3)sc2c1)c1cccc(Cl)c1,-32%,?,0%,-10%,-7%,-26%
O[C@@H](COc1cccc2ncccc12)CN1CCN(C2c3ccccc3[C@@H]3[C@H](c4ccccc42)C3(F)F)CC1 (stereo partly specified),.,.,.,.,-20%,.
CC(=O)c1cccc(Nc2nc(-c3cccc(C)c3)nc3ccccc23)c1,?,11µM*,?,?,?,?
Cn1c(=O)oc2cc(S(=O)(=O)N3CCC(C(=O)N4CCN(c5ccc(Cl)cc5)CC4)CC3)ccc21,13µM*,10%,?,-3%,15%,3%
CCOC(=O)c1cc2c(=O)n3ccccc3nc2n(CC(C)C)c1=NC(=O)C(C)(C)Oc1ccc(Cl)cc1,?,-3%,-2%,3%,1%,-6%
CC(C)NC[C@@H](C(=O)N1CCN(c2ncnc3c2[C@H](C)C[C@H]3O)CC1)c1ccc(Cl)cc1,.,.,.,.,21%,.
CS(=O)(=O)Oc1ccc2c(NC(N)=O)c(C(=O)c3ccc(Cl)cc3Cl)oc2c1,.,.,.,.,1%,.
O=C(CSc1nc(-c2ccccc2)[nH]c1-c1ccccc1)Nc1ccc2c(c1)OCO2,?,?,35µM*,?,-12%,11%
CCc1ccc(NC(=O)N2CCN(c3nnc(C)c4c(C)n(-c5ccc(Cl)cc5)nc34)CC2)cc1,?,20µM*,-26%,-15%,-1%,?
CCOc1ccc(NC(=O)CSc2oc(-c3cccs3)nc2S(=O)(=O)c2ccc(Cl)cc2)cc1,?,?,?,-2%,-7%,-10%

# Source: PubChem BioAssay
